About 83,000 compounds went through this panel and 20% of them were active in at least one assay; those are over-represented in the sample as a whole.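 Step 1: grow cells in 96-well plates. Step 2: add test compound at a single concentration. Step 3: incubate 48 h. Step 4: record percent growth.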 Active and inactive are the calls of the source. The calls were made as follows: active = growth percent below 10; inactive = the rest.
These molecules were tested on HL-60(TB) leukemia (assay: NCI-60 one-dose screen, 48 h (100 = growth as untreated, 0 = no growth, -100 = all killed)). Conditions: 10 µM unless noted.

| SMILES | growth |
| --- | --- |
| CN1CCN(C(=O)[C@@]2(C)CC[C@]3(C)CC[C@]4(C)C(=CC[C@@H]5[C@@]6(C)CC[C@H](OC(=O)c7cccnc7)C(C)(C)[C@@H]6CC[C@]54C)[C@@H]3C2)CC1 | -49.1% (active) |
| Cn1cc(-c2cc3ncnc(Nc4ccc(CC(=O)Nc5cc(C(C)(C)C)nn5C)cc4)c3s2)cn1 | 63.4% (inactive) |
| COc1cc([C@@H]2c3cc4c(cc3[C@H](OC3OC5COC(c6ccccc6)OC5C(O)C3O)[C@H]3COC(=O)[C@H]23)OCO4)cc(OC)c1OC (stereo not given in full) | -33.6% (active) |
| O=C(NNC(=O)N1c2ccccc2C=Cc2ccccc21)c1ccc2ccccc2c1 | 90% (inactive) |
| C=C(C)[C@@H]1CC[C@]2(C(=O)Nc3ccccn3)CC[C@]3(C)[C@H](CC[C@@H]4[C@@]5(C)CCCNC(C)(C)[C@@H]5CC[C@]43C)[C@@H]12 | -38.1% (active) |
| Cc1cccc(C[C@H](NC(=O)Nc2ccc(C)cc2F)C(=O)N[C@@H]2C(=O)N3C[C@H](O)C[C@H]3C(=O)N3CCN(C)C[C@H]3C(=O)N[C@@H](C)C(=O)N3C[C@H](C)C[C@H]3C(=O)O[C@H]2C)c1 | 24.2% (inactive) |
| O=C(CCl)NNc1nccc(Nc2ccc(S(=O)(=O)Nc3ccncc3)cc2)n1 | 36.5% (inactive) |
| COc1ccc(/C=C(/c2ccccc2)[N+](=O)[O-])cc1 | -28.6% (active) |
| C#CCOCC1CN(C)C(=O)O1 (stereo not given) | 89.4% (inactive) |
| Cc1ccc2nc(-c3ccc(C(=O)N/N=C/c4ccc([N+](=O)[O-])cc4)cc3)[nH]c2c1 | 103% (inactive) |
| Clc1ccc(/C=C/c2ccccn2)c(Cl)c1 | 86% (inactive) |
| OC(c1cc2ccc(C(F)(F)F)cc2c2cc(C(F)(F)F)ccc12)C1CCCCN1 (stereo not given) | -72.8% (active) |
| O=C1N=c2ccccc2=C1c1sc(=Nc2ccccc2)n(Nc2ccccc2)c1O | 97.5% (inactive) |
| COc1cc(C2CC(c3ccc(SC)cc3)=NN2C(C)=O)cc(OC)c1OC (stereo not given) | 17.6% (inactive) |
| CCCNc1nc2ccccc2c2c1S(=O)(=O)c1ccc(Cl)cc1C2=O | -14.1% (active) |
| O=C1C=CC(=O)N1c1ccccc1 | 44.5% (inactive) |
| C#CCCCCCCC[C@@H]1OC(=O)[C@H]([C@@H](C)CC)NC(=O)[C@@H]([C@@H](C)CC)NC(=O)CC(=O)[C@@H]1C | 107% (inactive) |
| S=c1[nH]cccc1-c1nnc2n1Nc1nc3ccccc3cc1CS2 | 105% (inactive) |

| SMILES | growth |
| --- | --- |
| Cc1c2c(cc[n+]1Cc1ccccc1)c1ccc(OCc3ccccc3)cc1n2Cc1ccccc1 | -54.1% (active) |
| CC[C@H](CO)Nc1nc(NCc2ccccc2)c2ncn(C(C)C)c2n1 | 48.1% (inactive) |
| C=CC(=O)N1CCN(c2ccc3cccc(NC(=O)c4cnc(C)cn4)c3n2)CC1 | 26.6% (inactive) |
| CC(=O)OC[C@]12CC[C@@H]([C@@H](C)c3nnc(-c4ccncc4)o3)[C@@H]1[C@H]1CC[C@@H]3[C@@]4(C)CC[C@H](OC(C)=O)C(C)(C)[C@@H]4CC[C@@]3(C)[C@]1(C)CC2 | 61.1% (inactive) |
| Cc1cc(NCc2cc(Nc3ccnc4cc(Cl)ccc34)ccc2F)nc(N2CCCC2)n1 | -59.5% (active) |
| O=c1cc(-c2ccccc2)[nH]n1-c1nc2ccccc2[nH]1 | 11% (inactive) |
| C(=Nc1ccc(-c2ccc(N=Cc3ccccc3)cc2)cc1)c1ccccc1 | 107% (inactive) |
| CCN(CC)Cc1cccc(C(=O)OC)c1 | 83.2% (inactive) |
| COc1ccc(-n2cc(-c3ccccc3)c3c(SCC(=O)N/N=C/c4ccc([N+](=O)[O-])cc4)ncnc32)cc1 | 103% (inactive) |
| O=C1/C(=C\c2cn(Cc3ccccc3)c3ccc(Br)cc23)c2ccccc2N1c1c(Cl)cccc1Cl | 97% (inactive) |
| COc1cc(-c2ccc[nH]2)[nH]c1/C=C1\N=C(C)C(CC(=O)OCC(C)(C)C)=C1C | -44.5% (active) |
| O=S(=O)(O)c1ccc(N/N=C/c2ccccc2Cl)cc1 | 101% (inactive) |
| CCC1C[N+]2=C(c3cc(OC)c(OC)cc3CC2)c2c1cc1n2CCc2cc(OC)c(OC)cc2-1 (stereo not given) | 8.26% (active) |
| CCOC(=O)C1=C(Nc2ccc(OC)cc2)C(N)=NC1=N | 3.35% (active) |
| COc1cc(F)c(-c2nc3c(C)cccc3n2Cc2c(F)cccc2F)c(F)c1 | 78.8% (inactive) |
| c1ccc(Cn2cc3c(c2)-c2oncc2CC3)cc1 | 11.5% (inactive) |
| CCCCc1nc(Cl)c(CO)n1Cc1ccc(-c2ccccc2-c2nn[nH]n2)cc1 | 110% (inactive) |

From PubChem BioAssay (NCI)
